In all, about 330,000 compounds went through this assay and about 4,900 (1.5%) were called active.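 How the source made its calls: active means inhibition above the mean inhibition across the screen plus 3 SD (cut at about 25% in these data); inactive means the rest.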 The list comes from a sample in which actives are over-represented; it also holds similar structures and randomly drawn compounds.
Biological target: Platelet-activating factor acetylhydrolase (Homo sapiens) (UniProt Q13093)
Experiment: inhibition of plasma PAF acetylhydrolase – biochemical, fluorescence polarization, human, primary screen (AID 463082);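 further: inhibitors block binding of the rhodamine activity-based probe so polarization drops; 0% = enzyme with DMSO and 100% = wells lacking pPAFAH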
Details: recombinant pPAFAH, FP-rhodamine probe fluorescence polarization; at 3.39 µM; hits give high values

Platelet-activating factor acetylhydrolase (Homo sapiens), sequence (Q13093 whole entry, looked up): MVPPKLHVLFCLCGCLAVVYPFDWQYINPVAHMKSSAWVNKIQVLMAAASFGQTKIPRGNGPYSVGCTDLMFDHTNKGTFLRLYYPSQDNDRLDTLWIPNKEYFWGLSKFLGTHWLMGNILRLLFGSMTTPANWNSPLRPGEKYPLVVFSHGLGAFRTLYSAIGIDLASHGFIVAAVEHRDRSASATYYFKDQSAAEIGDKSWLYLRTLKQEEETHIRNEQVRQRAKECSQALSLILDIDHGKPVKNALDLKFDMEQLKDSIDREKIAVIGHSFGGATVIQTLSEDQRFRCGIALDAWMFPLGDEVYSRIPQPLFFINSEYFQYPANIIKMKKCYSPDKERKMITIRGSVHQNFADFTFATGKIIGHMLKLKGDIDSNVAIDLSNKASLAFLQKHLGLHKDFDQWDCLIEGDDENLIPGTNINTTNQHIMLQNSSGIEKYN

inhibition, inactive:
NC(=O)NC(=O)CSc1nc2cc([N+](=O)[O-])ccc2n1-c1cccc(C(F)(F)F)c1 18.1%
FC(F)(F)c1cccc(Cc2noc(CN3CCC(N4CCCCC4)CC3)n2)c1 -0.07%
CCCCn1c(N)c(N(CC(C)C)C(=O)c2cnc(C)cn2)c(=O)[nH]c1=O 7.57%
N#CC1=C(N)N(c2ccc(F)cc2)C(=O)C1 -0.02%
CSc1ccc(/C=C/C(=O)NC23CC4CC(CC(C4)C2)C3)cc1 -0.12%
Cc1cccc(-n2c(C)cc(/C=N\NC(=O)c3cccs3)c2C)c1 22%
O=C(NCc1ccc(F)cc1)C1CCC(CNc2c(N3CCOCC3)c(=O)c2=O)CC1 (stereo not drawn) 1.22%
N/C(=N\S(=O)(=O)c1ccc(Cl)cc1)N1CCOCC1 7.38%
O=C1COc2ccc(C(=O)COC(=O)c3cccnc3Cl)cc2N1 3.48%
Cc1nn(C)cc1C(=O)c1ccccc1 -11.2%
CCC1(CC)C(=O)C2=C3C1[C@H](C(=O)OC)C=C(C(=O)OC)C[C@H]3[C@H]1C(=O)N(Cc3ccccc3)C(=O)[C@H]1[C@H]2C (stereo partly drawn) 9.48%
Cc1cccc(COc2ccccc2/C=N/Nc2ccc([N+](=O)[O-])cc2)c1 18%
O=C(CN1C(=O)/C(=C\c2ccccc2F)SC1=S)Nc1nc2ccccc2s1 7.09%
Nc1nonc1-n1nnc(C(=O)N/N=C/c2ccc(Cl)cc2)c1-c1ccc2c(c1)OCO2 3.64%
CCS(=O)(=O)c1ccc(-c2cccc(NC(=O)c3ccc(Br)o3)c2)nn1 -0.56%
Cc1ccsc1C(=O)NNC(=O)COc1ccc(Br)cc1 5.73%
CNC(=S)N/N=C/c1cn(Cc2ccc(C)cc2)c2ccccc12 18.1%
CC1(c2ccc3ccccc3c2)NC(=O)N(CC(N)=O)C1=O (stereo not drawn) 1.23%
COc1ccc(-c2n[nH]c(C)c2-c2ccccc2OC)c(O)c1 4.94%
Cc1cc(C)cc(NC(=O)NCc2ccccn2)c1 1.23%
Cc1ccc(N(C(=O)CNC(=O)c2ccco2)C(C(=O)NC2CCCC2)c2ccncc2)cc1 (stereo not drawn) 3.58%
COc1ccc(Cl)cc1NC(=O)COC(=O)C(CC(C)C)N1C(=O)C2CC=CCC2C1=O (stereo not drawn) -2.85%
COc1ccc(/C=C(\NC(=O)c2ccccc2)C(=O)NCCN2CCOCC2)cc1OC 4.35%
Cc1ccc(S(=O)Cc2ccc(C(=O)N3CCN(C4CCCCC4)CC3)o2)cc1 (stereo not drawn) 4.39%
COC(=O)N/N=C/c1cn(CCCOc2ccc(C)cc2)c2ccccc12 19.2%
Cc1noc(C)c1C(=O)OC(C)C(=O)Nc1ccc2c(c1)OCO2 (stereo not drawn) 1.18%
COc1ccc(/C=C2/S/C(=N/N=C3\CC4CCC3(C)C4(C)C)NC2=O)cc1 (stereo not drawn) 5.69%
O=C(CNC(=O)c1ccccc1Br)NCCSc1ccc(Br)cc1 6.87%
COC(=O)c1ccc(CNC(=O)c2ccc3oc(C(C)C)nc3c2)cc1 -0.67%
O=C(CCCN1C(=O)/C(=C/c2ccccc2)SC1=S)Nc1ccc(O)cc1 3.48%
Cc1ccc(S(=O)(=O)NC2CCCCCC2)cc1 9.54%
CC(=O)Nc1cccc(OCC(=O)/C=C2\N(C)c3ccccc3C2(C)C)c1 1.61%
O=C(Nc1cc(C(F)(F)F)ccc1Cl)c1cc2nc3c(c(C(F)(F)F)n2n1)CCCC3 8.15%
O=C(C1CCN(Cc2ccc(Cl)cc2)CC1)N1CCN(Cc2ccc3c(c2)OCO3)CC1 6.74%
CN(CCOc1ccccc1)C(=O)c1cc(-c2ccco2)nc2ccccc12 17.3%
CC(C)NC(=O)C(=O)NCCN1CCN(S(=O)(=O)c2ccc(Cl)cc2)CC1 2.1%
Cc1ccc(-c2nc(SCC(=O)Nc3ccccc3OC(F)F)c3c(C)c(C(=O)O)sc3n2)cc1 1.04%
O=C(COc1coc(CN2CCN(c3ccccc3)CC2)cc1=O)N1CCc2ccccc21 -5.69%
NS(=O)(=O)c1ccccc1NC(=O)c1c(O)c2ccccc2[nH]c1=O -4.47%
CCOc1ccc(C(C(=O)NCCOC)N(CCOC)C(=O)CCC(=O)Nc2ccccn2)cc1 (stereo not drawn) 5.87%
CCCCNS(=O)(=O)c1ccc2nc(SCC(=O)Nc3cc(C)cc(C)c3)[nH]c2c1 -1.99%
Nc1scc(-c2ccncc2)c1Cl 5.7%
C/C=C/C(=O)OCc1csc(CC(=O)Nc2ccccc2C)n1 -0.07%
CN(C)/C=N/c1cc(=O)n(C)c(=O)n1CC1CC1 -0.49%
CCOC(=O)[C@H]1[C@H]2COc3ccc(C)cc3[C@@H]2N2C(=O)CN(Cc3ccc(F)cc3)C(=O)[C@@]12C -0.02%
COc1ccccc1CNC(=O)COn1nnc2ccc(S(=O)(=O)N3CCOCC3)cc21 2.22%
CN(C)S(=O)(=O)c1ccc(N2CCCC2)c(C(=O)Nc2cccc(F)c2)c1 -2.43%
CC(C)C(=O)Nc1oc(-c2ccccc2)cc1C#N -0.35%
CN(CC(=O)NC1CCCCC1)S(=O)(=O)c1cccc2cccnc12 14.6%
CCCCn1c(N)c(N(CC)C(=O)c2ccccc2C(F)(F)F)c(=O)[nH]c1=O -0.54%
CN(CC(=O)N1CCN(c2ccccc2)CC1)S(=O)(=O)c1cccs1 -1.58%
CCn1cc(C(=O)NCCC(=O)NCCO)c(=O)c2cc3c(cc21)OCO3 4.78%
CN(C)C(=O)CCc1ccc2c3c([nH]c2c1)[C@]1(C)[C@@H](C(=O)N2CCCCC2)C[C@H](CC(=O)NCCC2=CCCCC2)C(=O)N1CC3 9.04%
O=S(=O)(Oc1ccccc1C(=S)N1CCOCC1)c1ccc(Cl)cc1 4.58%
COc1cc(CCC(=O)Nc2ccncc2Cl)cc(OC)c1OC 3.7%
COc1ccc(C)cc1NC(=O)CSc1nnc(CC(=O)Nc2ccccc2F)n1C 4.03%
CCn1c(N)c(Br)c(=O)[nH]c1=O 0.06%
Cc1ccc(-c2cc(C(=O)NCc3cn(C)nc3C)c3cc(Br)ccc3n2)cc1 2.72%
CC1C(=O)Nc2ccc(S(=O)(=O)N3CCN(c4ccccc4F)CC3)cc2NC1=O (stereo not drawn) 7.62%
Cc1nc(CNS(=O)(=O)c2cc([N+](=O)[O-])ccc2C)cs1 1.89%
N#Cc1ccccc1S(=O)(=O)N1CCN(C(=O)c2cc(-c3ccccc3)nn2-c2ccccc2)CC1 0.65%
CCOC(=O)CNC(=O)CSc1ncccc1-c1nc2ccccc2[nH]1 3.09%
COc1cc(C2C(C#N)=C(N)Oc3n[nH]c(-c4ccccn4)c32)cc(OC)c1OC (stereo not drawn) 2.74%
CN(C(=O)CC1C(=O)NCCN1Cc1ccc(F)cc1Cl)C1CCCCC1 (stereo not drawn) -3%
O=C(COC(=O)CC1CC2CCC1C2)NC(=O)NC1CCCC1 (stereo not drawn) 2.89%
O=C(COC(=O)c1ccccc1Br)Nc1nnc(-c2ccccc2)o1 4.87%
Cc1c(C)c2ccc(OCC(=O)N3CCC(C(=O)O)CC3)c(C)c2oc1=O -1.32%
Cc1cnc(C)c(N2CCN(C(=O)C3CCC(=O)N(CCc4cccc(F)c4)C3)CC2)n1 (stereo not drawn) 4.96%
CCCCN(C)CCC(=O)Nc1ccc(Cl)cc1 1.11%
O=C(N/N=C/c1cc2c(cc1Br)OCO2)C1COc2ccccc2O1 (stereo not drawn) 8.36%
Cc1ccc(-c2noc(CSc3nnc(-c4ccccc4)n3C)n2)cc1 2.63%

inhibition, active:
Oc1ccc(N=Nc2nccs2)c(O)c1 37.2%
N#C/C(=C\c1ccc(O)c(O)c1)C(=O)NCc1ccccc1 28.2%
COc1ccc(CNC(=O)Cc2ccc(-c3ccccc3)cc2)cc1OC 31.1%
CSc1ccc(S(=O)(=O)Nc2cccc(F)c2)cc1 32.8%
Cc1ccn2c(=O)nc(SCC(=O)NCc3ccc(F)cc3)nc2c1 26.8%
CSc1nnc(SCc2nc3sc(C(=O)O)c(C)c3c(=O)[nH]2)s1 49.9%
O=c1[nH]cnc2c1c(-c1ccccc1)cn2-c1ccc(F)cc1 29.6%
Nc1cccc(S(=O)(=O)Nc2ccc(SC(F)F)cc2)c1 26.6%
COc1ccccc1C(=O)NCC(=O)NCCSc1ccc(Br)cc1 28.6%
CCN(CC)S(=O)(=O)c1ccc(N2CCN(C)CC2)c(NC(=O)Nc2ccccc2F)c1 33.1%
Cc1cc(C(=O)CSc2nc(N)cc(=O)[nH]2)c(C)n1CCc1ccc(Cl)cc1 69.6%
COCCOC(=O)c1sc(=S)n(CCOC)c1N 27.2%
O=C(O)C(c1ccccc1)N1C(=O)/C(=C\c2ccc(-c3cccc(Cl)c3)o2)SC1=S (stereo not drawn) 70.4%
CC(C)(C)OC(=O)NCCCC1=CC2=CC(=O)C(C)(OC(=O)c3ccco3)C(=O)C2=CO1 (stereo not drawn) 33.5%
Cc1cc(/C=N/Nc2ccc([N+](=O)[O-])cn2)c(C)n1-c1cccc(C(=O)O)c1 66.3%
Cc1ccc(N=C2NC(=O)/C(=C/C=C/c3ccco3)S2)cc1C 57.3%
CN(C(=O)COC(=O)c1cc(-c2ccco2)nc2ccccc12)C1CCS(=O)(=O)C1 (stereo not drawn) 30.1%
O=c1ccc2c(-c3ccccc3S(=O)(=O)O)c3ccc(O)c(O)c3oc-2c1O 70%
COC(=O)c1cc(S(=O)(=O)Nc2ccc(C)c(F)c2)c[nH]1 37.4%
CCOC(=O)c1ccc(NC(=O)C2CC(=O)N(c3ccc4c(c3)OCCO4)C2)cc1 (stereo not drawn) 29.3%
O=C(N/N=C/c1cccnc1)c1cc2ccccc2cc1O 58%
C=C(C)COc1ccc(-c2n[nH]c(C)c2-c2ccccc2OC)c(O)c1 26.2%
